# This is a sample that favours compounds with a hit; in the whole collection about 3.5% have one here.
# TEAD-YAP block: TEAD-YAP interaction inhibition. inhibition, % at 9.12 µM. HEK-TIYL cells, TEAD-Gal4/YAP UAS-luciferase luminescence. AID 1259422. 1.4% of 640,000 active; in the data active = inhibition above about 32%;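 note: 0% = median of test compound wells and 100% = reference inhibitor wells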
# GPR151 ag: human GPR151 activation; Q8TDV0; activation, % at 11.2 µM; 1% of 650,000 active; AID 1508602; PathHunter beta-arrestin GPR151 cells, luminescence; in the data active = activation above about 4.9%;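 note: 0% = median of compound wells and 100% = cells with positive control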
# FBW7 activator: activators of human E3 ligase FBW7 | AlphaScreen FBW7–phospho-cyclin E peptide binding, activator screen | normalized activity (activation), % at 26.1 µM | 0.13% of 650,000 active; in the data active = normalized activity above about 1.9%;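 note: purified mutant Fbw7 with reduced substrate affinity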
# MITF inh: blocks human microphthalmia-associated transcription factor; 0.91% of 650,000 active; AID 1259374; AlphaScreen MITF homodimerization, bead proximity signal; inhibition, % at 2.6 µM; O75030; in the data active = inhibition above about 50%;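 note: 0% = vehicle wells with protein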
# Target sequence (O75030 whole entry, looked up): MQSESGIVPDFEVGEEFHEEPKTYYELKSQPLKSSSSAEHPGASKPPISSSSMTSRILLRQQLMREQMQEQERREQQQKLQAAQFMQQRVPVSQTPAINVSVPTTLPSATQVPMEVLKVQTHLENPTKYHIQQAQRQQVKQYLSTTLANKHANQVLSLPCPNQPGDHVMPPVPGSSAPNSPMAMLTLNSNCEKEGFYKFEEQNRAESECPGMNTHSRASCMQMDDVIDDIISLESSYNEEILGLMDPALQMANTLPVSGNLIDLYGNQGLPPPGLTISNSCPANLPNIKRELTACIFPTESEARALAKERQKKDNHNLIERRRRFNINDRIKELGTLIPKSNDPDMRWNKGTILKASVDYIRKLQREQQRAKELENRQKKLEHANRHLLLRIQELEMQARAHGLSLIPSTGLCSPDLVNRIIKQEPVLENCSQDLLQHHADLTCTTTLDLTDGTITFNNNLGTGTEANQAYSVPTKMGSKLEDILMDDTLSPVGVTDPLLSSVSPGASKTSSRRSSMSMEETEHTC
# The depositor's hits bear a star; / = no result shown.
SMILES,TEAD-YAP block,GPR151 ag,FBW7 activator,MITF inh
O=C1c2c(O)cc(O)cc2OC(c2ccc(O)c(O)c2)C1O (stereo unspecified),-1,2,0,14
Cc1ncc(CO)c(/C=N/NC(=O)c2cc3c(s2)CCCC3)c1O,40*,-1,-1,29
CC(C)C(NC(=O)CN(c1ccccc1Br)S(C)(=O)=O)C(C)C,-14,0,2.4*,22
CNc1c(C)ccc2c1C(=O)c1ccccc1C2=O,-43,-1,-2,84*
N#Cc1ccccc1OCC(=O)N/N=C/c1ccc(O)c([N+](=O)[O-])c1,-14,1,0,-6
CCOC(=O)C1CCN(c2c(Nc3ccc(C)c(F)c3)c(=O)c2=O)CC1,-10,0,0,-1
COC(=O)c1cc2cnccc2nc1-c1cccc(C(F)(F)F)c1,5,0,0,10
COc1cc2c(cc1OC)C(C)N(C(=O)NC1CC(=O)N(c3ccccc3)C1)CC2 (stereo unspecified),6,3,0,-6
COc1ccc(-n2ncnc2-c2cccc(-n3ncc4cc(Nc5ccccc5F)ccc43)c2)cc1,38*,2,0,7
COC(=O)c1cnn(C(=O)c2ccncc2)c1N,0,-2,0,-3
COc1ccccc1C(=O)Nc1nc2ccc(NC(C)=O)cc2s1,12,0,0,-26
O=C(CN(Cc1ccccc1F)S(=O)(=O)c1ccc(Cl)cc1)NC1CCCC1,-1,1,0,-3
O=C(NNC(=O)c1ccccc1Br)c1ccc(Cl)cc1,-14,1,0,-5
CC(=O)Nc1ccc(NC(=O)C(C)Oc2cccc(C)c2)cc1 (stereo unspecified),1,0,0,12
CCOC1=C/C(=C/c2c(N)n3nc(-c4ccc(C)cc4)sc3nc2=O)C=CC1=O,-34,0,0,0
CC(C)N(CCNc1nc(N2CCOCC2)nc2c1ncn2-c1ccsc1)C(C)C,55*,0,0,2
Cc1cc(C)cc(NC(=O)CSc2nc3[nH]ncc3c(=O)n2-c2ccc(Cl)cc2)c1,-2,0,0,-4
Cc1ccc(NC(=O)CCC(=O)OC2CCC(C(C)(C)C)CC2)cc1 (stereo unspecified),5,0,0,-13
Cc1cc(C)nc(SCC(=O)Nc2ccnc3ccccc23)n1,41*,1,0,14
CC(Oc1ccccc1)C(=O)Nc1cccc2ccccc12 (stereo unspecified),5,-1,0,-9
Cc1ccc(NC(=O)Cn2c(-n3nc(C)cc3C)nc(C)cc2=O)cc1,43*,-1,1,4
COc1ccc2c(c1)C(c1cccc(F)c1)(C(C)C)C(=O)N2 (stereo unspecified),2,0,0,1
CC(C)Nc1c2ccccc2nc2ccccc12,73*,1,0,-5
COc1ccc2c(c1)c1nc(N(C)C)nc3c1n2CCN3C,88*,0,0,12
Cc1ccccc1OCC1=NN2C(=N)/C(=C\c3coc4ccccc4c3=O)C(=O)N=C2S1,4,2,0,4
SMILES,TEAD-YAP block,GPR151 ag,FBW7 activator,MITF inh
COc1ccc2cc(-c3nc4ccccc4[nH]3)c(=Nc3cccc(C(F)(F)F)c3)oc2c1,72*,-3,0,-9
O=C(Nc1cccc(O)c1)c1cc(-c2cccnc2)on1,-18,-2,0,-12
COc1ccc(Nc2ccn3ncc(-c4ccc(OC)c(OC)c4)c3n2)cn1,-2,2,0,15
O=C(Nc1cccc(OC(=O)c2cc(S(=O)(=O)N3CCCCCC3)ccc2Cl)c1)c1ccccc1,-3,0,0,-5
CNc1nc(-c2ccc3c(c2)CCN3C(=O)C2CC2)cs1,63*,1,0,-2
COc1ccc2c(=O)cc(-c3ccccc3)oc2c1,-36,1,0,2
CC1=C(C(=O)Nc2ccccc2)C(c2ccccc2C)NC(=S)N1 (stereo unspecified),1,-1,0,11
COc1ccccc1Cn1nc(C)cc1N,0,0,0,8
O=C(Nc1ccccc1F)c1cnc2ccccn2c1=O,54*,-2,0,9
COC(=O)[C@@H]1C[C@@H](NC(=O)Cc2ccc(F)cc2)CN1Cc1cc(Cl)ccc1O,7,-1,0,1
CCC(C)(C)C(=O)Nc1ccc(S(=O)(=O)N2CCC(C)CC2)cc1,11,-1,2.2*,15
Cc1nn(-c2ccccc2)c(Cl)c1/C=N/Nc1ncnc(N)c1[N+](=O)[O-],32*,2,0,2
Cc1nc(N2CCCC2)c2cc(C)sc2n1,-9,1,0,-5
CCN(CC)C(=O)C1CCCN(c2nc(NCCCN3CCCC3=O)c3ncn(CCN4CCCC4=O)c3n2)C1 (stereo unspecified),-1,-2,0,3
O=C(CN1CCC(c2nc3ccccc3s2)CC1)N1CCOCC1,8,0,0,13
OCCNc1nc(-c2ccc(N3CCOCC3)nc2)nc2c1ncn2-c1ccccc1,61*,-1,0,5
C=CCOC(=O)C1C(c2ccccc2)c2c([nH][nH]c2=O)CC1(C)O (stereo unspecified),-6,0,0,-6
Oc1c(Br)cc(Br)cc1/C=N/Nc1ccccn1,18,-1,0,27
Cc1ccc(C(=O)NCc2cccs2)cc1C,-26,0,0,2
Cc1ccc(S(=O)(=O)Nc2ccccc2C(=O)Nc2ccc(-c3nc4ccccc4o3)cc2)cc1,39*,1,2,19
O=C(O)c1cc(N/N=C/c2ccco2)ccc1Cl,-65,-9,0,5
COc1cc(/C=C/C(=O)C(C)(C)O)cc(OC)c1OC,16,1,0,-1
O=C1/C(=C/c2ccco2)SC(=S)N1c1cccnc1,-11,-2,0,68*
CCCN1C(=O)C(O)(CC(=O)c2ccccc2OC)c2cc(Br)ccc21 (stereo unspecified),8,0,0,7
CC(=O)C1=NN(c2ccccc2)C(c2ccccc2OCc2ccc(Cl)cc2)N1c1ccc(Cl)cc1 (stereo unspecified),1,-2,0,-26
SMILES,TEAD-YAP block,GPR151 ag,FBW7 activator,MITF inh
COc1ccc(-c2nc(NCCN3CCOCC3)c3ncn(-c4ccsc4)c3n2)cc1,51*,1,0,8
Cc1ccc(N2CCN(C(=O)c3ccncc3)CC2C)cc1 (stereo unspecified),-5,-1,0,-17
Nc1ccc(N2CCCCC2)cc1N1CCCCC1,72*,0,-1,39
O=C(/C=C/Nc1ccc(F)cc1Br)c1ccccc1,86*,-4,0,6
COc1ccc([N+](=O)[O-])cc1NC(=O)c1sc2ncn(CC(=O)N3CC(C)CC(C)C3)c(=O)c2c1C (stereo unspecified),0,-2,0,10
COC(F)(C(=O)Nc1ccc(C)c(Br)c1)C(F)(F)F (stereo unspecified),7,0,0,14
CC(=O)Nc1cccc(Nc2nc(-c3ccccc3F)nc3ccccc23)c1,32*,0,0,-1

# Bioassay records as filed in PubChem BioAssay.
